The values below come from PubChem BioAssay (NCATS).

Records with an inconclusive call do not appear. Values without a mark were called inactive. The source made the active and inactive calls. Calls come from the whole dose curve.
% is set by controls: 0 for no effect and ±100 for the full control effect.

The target in this test is Bile acid receptor (Homo sapiens) (UniProt Q96RI1). The test can be described thus: qHTS assay for small molecule antagonists of farnesoid X receptor signaling (AID 588526). Particulars: HEK293T FXR-UAS-bla, beta-lactamase ratio, antagonist mode; series mostly up to 76.7 µM; activity change, negative = inhibition: at the top concentration. The text has this: NIH Chemical Genomics Center [NCGC] U.S. Environmental Protection Agency [EPA] National Institutes of Environmental Health Sciences [NIEHS] National Toxicology Program [NTP] NCGC Assay Overview The farnesoid-X-receptor (FXR), a nuclear hormone receptor is highly expressed in liver, intestine, kidney and adrenal cortex. Natural ligands of FXR are the bile acids (Cholic acid, Chenodeoxy cholic acid etc). It is an important regulator of diverse metabolic pathways, including the bile acid homeostasis, lipid and glucose metabolisms. FXR regulates the expression of target genes by binding either as a monomer or as a heterodimer with RXR (retinoid X receptor). As FXR regulates a large number of target genes involved in bile acid, lipoprotein and glucose metabolisms, it is a potential pharmacological target for bile acid and lipid disorders. Thus screening environmental chemicals on FXR signaling can be used for the studies focused on metabolic syndrome, hepatic and intestinal toxicity etc.
Sequence of Bile acid receptor (Homo sapiens) (Q96RI1 whole entry, looked up): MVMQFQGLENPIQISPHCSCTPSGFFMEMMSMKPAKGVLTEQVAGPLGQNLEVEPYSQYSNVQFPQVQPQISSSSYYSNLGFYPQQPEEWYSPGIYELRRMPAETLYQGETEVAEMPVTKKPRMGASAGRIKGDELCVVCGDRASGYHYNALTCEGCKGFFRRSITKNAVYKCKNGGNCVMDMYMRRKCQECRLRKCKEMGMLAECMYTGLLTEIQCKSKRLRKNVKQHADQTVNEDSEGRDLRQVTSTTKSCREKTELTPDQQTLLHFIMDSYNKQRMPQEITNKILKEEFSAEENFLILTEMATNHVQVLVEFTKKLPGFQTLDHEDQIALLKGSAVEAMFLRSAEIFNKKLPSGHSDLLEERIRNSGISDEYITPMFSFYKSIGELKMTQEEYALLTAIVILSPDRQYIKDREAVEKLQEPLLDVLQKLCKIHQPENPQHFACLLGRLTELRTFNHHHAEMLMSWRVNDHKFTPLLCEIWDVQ
NCGC Assay Protocol Summary Using a beta-lactamase reporter-gene under control of Farnesoid X receptor (FXR) response element, a cell-based assay [GeneBLAzer FXR-UAS-bla assay developed by Invitrogen] was used to measure FXR ligands signaling. GeneBLAzer FXR-UAS-bla HEK293T cells were used with assay medium containing 10% dialyzed FBS. The assay was performed in clear bottom black Greiner 1536-well plates. Guggulsterone were used in the screen as the positive control. Library compounds were measured for their ability to inhibit the reporter gene activity. Compounds were screened in a titration series in 1536-well format. The fluorescence intensity (405 nm excitation, 460/530 nm emission) was measured using an EnVision plate reader. Data was normalized relative to Chenodeoxycholic acid (50 uM, 100%), and DMSO only wells (basal, 0%). Concentration-response titration points for each compound were fitted to the Hill equation yielding concentrations of half-maximal inhibition (IC50) and maximal response (efficacy) values. qHTS protocol for FXR beta-lactamase assay in antagonist mode [Step] [Parameter] [Value] [Description] 1. Reagent; 5 uL; 5000 cells/well 2. Incubation; 37 C for 5-7 hrs 3. Compounds; 23 nL; 0.59 nM to 92 uM 4. Controls (Guggulsterone, FXR antagonist); 23 nL, - One column of dose response, start 200 uM, 1:2 dilutions in duplicates 5. Agonist (Stimulator); 1uL; Chenodeoxycholic acid at 100 uM and 50 uM final concentrations 6. Incubation; 37 C for 16 hrs 7. Detection reagent; 1 uL of CCF4-dye 8. Incubation; RT for 2 hrs 9. Detection; Fluorescence; Envision plate reader
(In general: qHTS replaces the single test concentration by a dilution series.)
For `Cc1cc([N+](=O)[O-])ccc1N`, the “activity change, negative = inhibition” value was -4.13%.
Turning to `Nc1nc(-c2ccccc2)cs1`, the “activity change, negative = inhibition” value is -19.3%.
Take `C=Cc1ccccc1C=C`: the “activity change, negative = inhibition” value is -6.84%.
The same measure, in the same setting: the figure for `CC(C)c1ccccc1` is -2.26%.
Still for that read-out and setting: the same measure for `O=C1CCC(=O)O1`: 1.77%.
With `CCC(C)=O`, the “activity change, negative = inhibition” value was -6.55%.
Same read-out and setting: the same measure for `C=C(C)C(=O)OC`: -5.83%.
On the same count and under the same terms, the same measure for `Cc1ccccc1Br`: -7.55%; for `CC#N`: -16.5%.
Turning to `O=C(O)CCSSCCC(=O)O`, the “activity change, negative = inhibition” value was 5.43%.
Same read-out and setting: the figure for `O=[N+]([O-])c1ccc2nc[nH]c2c1` is -5.73%.
Still for that read-out and setting: the figure for `O=P(O)(OCc1ccccc1)OCc1ccccc1` is -4.92%.
Same read-out and setting: the figure for `CCCC(C)CO` (stereo not given) is -11.2%; for `Cc1cccc([N+](=O)[O-])c1C(=O)O` it is 5.05%.
In the case of `CCCCCCC(=O)O`, the “activity change, negative = inhibition” value is -2.46%.
With `Nc1cc(Cl)c(N)c(Cl)c1`, the outcome was inactive.
`CC(=O)CC(C)C`: the “activity change, negative = inhibition” value is -6.06%.
Same read-out and setting: the figure for `C=CCOC(=O)CCCCCCCC` is 4.78%; for `CCCCC=O` it is -6.53%; for `OCCO` it is -3.38%.
Still for that read-out and setting: the figure for `BrC/C=C/CBr` is 2.27%; for `O=C(O)CNC(=O)c1ccc([N+](=O)[O-])cc1` it is 0.478%; for `C1CCOC1` it is 10%.
The same measure, in the same setting: the same measure for `O=[N+]([O-])c1ccc(CCO)cc1`: -0.958%; for `CCOc1cc(OCC)c(C(C)=O)cc1OCC`: -7.72%; for `O=[N+]([O-])c1ccc(NCCO)c(OCCO)c1`: -8.55%.
For `CC=O`, the “activity change, negative = inhibition” value is -1.34%.
Same read-out and setting: the figure for `CCOCCO` is 7.43%.
As for `Cc1cc(C)c(N)cc1C`, the “activity change, negative = inhibition” value was -6.63%.
On the same count and under the same terms, the same measure for `CCC(O)C(C)(C)C` (stereo not given): 5.18%; for `CCCCC(CC)CO` (stereo not given): 11.1%; for `O=C(O)c1c(Cl)cccc1Cl`: -8.92%.
Still for that read-out and setting: the same measure for `CC(=C/C=C/C(C)=C/C=C/C=C(C)/C=C/C=C(C)/C=C/C(=O)O)/C=C/C(=O)O`: -10.4%; for `C=C(C)C(=O)OCC(C)C`: 5.85%.
Still for that read-out and setting: the figure for `Cc1cc(C)cc(N)c1` is -1.11%.
As to `CCCCC(C=O)CC` (stereo not given), the “activity change, negative = inhibition” value was -9.79%.
On the same count and under the same terms, the same measure for `C=C(C)C(=O)OCCCCCCCCCC`: -6.25%; for `CC(N)CN` (stereo not given): -6.65%; for `FC(F)(F)c1ccccc1Cl`: 0.289%.
In the case of `NC(=O)/N=N/C(N)=O`, the “activity change, negative = inhibition” value is -7.55%.
